According to PubChem BioAssay AID1159580 (chemical genetic matrix, 2015):
Hit rate of the full screen: of about 5,500 compounds, about 2,000 (36%) were called active. Not shown: some 18% with an inconclusive outcome. The list shows a part of the results. Unmarked numbers belong to inactive results. Rule as the data show it: active = normalized growth mostly below about 0.91 (no sharp cut-off); inconclusive = no clear call, values can overlap the other calls; inactive = mostly above about 0.92.

Test: chemical genetic growth profiling, strain panel (AID 1159580);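 also: tested at 20 µM; growth read once vehicle control cultures reached saturation at 30 °C; 1 = growth at the plate median or of vehicle wells; lower values mean less growth of the strain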
Settings: growth OD

For CC(C)c1c(O)ccc2c1CCC1C(C)(C)CCC[C@]21C (some centres not stated), the normalized growth (S. cerevisiae deletion strains, locus YJR066W, strain TOR1, active compounds read low) was 0.709 (active), the normalized growth (S. cerevisiae deletion strains, locus YKL009W, strain mrt4, active compounds read low) was 0.822 (active) and the normalized growth (S. cerevisiae deletion strains, locus YKL068W, active compounds read low) was 1.03. For the same molecule, the normalized growth (S. cerevisiae deletion strains, locus YKL085W, strain MDH1 (second series), active compounds read low) was 0.358 (active), the normalized growth (S. cerevisiae deletion strains, locus YKL085W, strain MDH1, active compounds read low) was 0.358 (active) and the normalized growth (S. cerevisiae deletion strains, locus YKL160W, strain elf1, active compounds read low) was 0.729 (active). For the same molecule, the normalized growth (S. cerevisiae deletion strains, locus YKL190W, strain CNB1, active compounds read low) was 0.0594 (active), the normalized growth (S. cerevisiae deletion strains, locus YKR001C, strain vps1, active compounds read low) was 0.0785 (active) and the normalized growth (S. cerevisiae deletion strains, locus YKR026C, strain gcn3, active compounds read low) was 0.993. For the same molecule, the normalized growth (S. cerevisiae deletion strains, locus YKR091W, strain srl3, active compounds read low) was 0.78 (active), the normalized growth (S. cerevisiae deletion strains, locus YLL001W, strain dnm1, active compounds read low) was 0.819 (active) and the normalized growth (S. cerevisiae deletion strains, locus YLL026W, active compounds read low) was 0.263 (active). The normalized growth (S. cerevisiae deletion strains, locus YLL041C, strain sdh2, active compounds read low) was 0.55 (active), the normalized growth (S. cerevisiae deletion strains, locus YLR027C, strain aat2, active compounds read low) was 0.254 (active) and the normalized growth (S. cerevisiae deletion strains, locus YLR039C, strain RIC1, active compounds read low) was 0.127 (active). The normalized growth (S. cerevisiae deletion strains, locus YLR058C, strain SHM2, active compounds read low) was 0.104 (active), the normalized growth (S. cerevisiae deletion strains, locus YLR102C, strain apc9, active compounds read low) was 0.214 (active) and the normalized growth (S. cerevisiae deletion strains, locus YLR113W, strain HOG1, active compounds read low) was 0.3 (active). The normalized growth (S. cerevisiae deletion strains, locus YLR221C, strain rsa3, active compounds read low) was 0.337 (active), the normalized growth (S. cerevisiae deletion strains, locus YLR258W, strain gsy2, active compounds read low) was 0.343 (active) and the normalized growth (S. cerevisiae deletion strains, locus YLR262C, strain YPT6 (second series), active compounds read low) was 0.146 (active). For the same molecule, the normalized growth (S. cerevisiae deletion strains, locus YLR268W, strain sec22, active compounds read low) was 0.191 (active), the normalized growth (S. cerevisiae deletion strains, locus YLR320W, strain mms22, active compounds read low) was 0.22 (active) and the normalized growth (S. cerevisiae deletion strains, locus YLR342W, strain FKS1 (second series), active compounds read low) was 0.139 (active). The normalized growth (S. cerevisiae deletion strains, locus YLR342W, strain FKS1, active compounds read low) was 0.43 (active), the normalized growth (S. cerevisiae deletion strains, locus YLR357W, strain rsc2, active compounds read low) was 1.14 and the normalized growth (S. cerevisiae deletion strains, locus YLR370C, strain arc18, active compounds read low) was 1.06. For the same molecule, the normalized growth (S. cerevisiae deletion strains, locus YLR371W, strain rom2, active compounds read low) was 0.186 (active), the normalized growth (S. cerevisiae deletion strains, locus YLR384C, strain iki3, active compounds read low) was 1.01 and the normalized growth (S. cerevisiae deletion strains, locus YLR418C, strain cdc73, active compounds read low) was 0.125 (active). The normalized growth (S. cerevisiae deletion strains, locus YML016C, strain PPZ1, active compounds read low) was 0.438 (active), the normalized growth (S. cerevisiae deletion strains, locus YML032C, strain rad52, active compounds read low) was 0.315 (active) and the normalized growth (S. cerevisiae deletion strains, locus YML120C, strain ndi1, active compounds read low) was 0.235 (active). For the same molecule, the normalized growth (S. cerevisiae deletion strains, locus YML124C, strain tub3, active compounds read low) was 0.241 (active), the normalized growth (S. cerevisiae deletion strains, locus YMR058W, strain fet3, active compounds read low) was 0.968 and the normalized growth (S. cerevisiae deletion strains, locus YMR078C, strain ctf18, active compounds read low) was 0.211 (active). For the same molecule, the normalized growth (S. cerevisiae deletion strains, locus YMR125W, strain sto1, active compounds read low) was 0.928, the normalized growth (S. cerevisiae deletion strains, locus YMR129W, active compounds read low) was 0.692 (active) and the normalized growth (S. cerevisiae deletion strains, locus YMR205C, strain PFK2, active compounds read low) was 0.305 (active). For the same molecule, the normalized growth (S. cerevisiae deletion strains, locus YMR223W, strain ubp8, active compounds read low) was 0.21 (active), the normalized growth (S. cerevisiae deletion strains, locus YMR231W, strain pep5, active compounds read low) was 0.93 and the normalized growth (S. cerevisiae deletion strains, locus YMR307W, strain GAS1, active compounds read low) was 0.179 (active). The normalized growth (S. cerevisiae deletion strains, locus YNL067W, strain RPL9B, active compounds read low) was 0.279 (active), the normalized growth (S. cerevisiae deletion strains, locus YNL071W, strain lat1, active compounds read low) was 0.13 (active) and the normalized growth (S. cerevisiae deletion strains, locus YNL128W, strain TEP1, active compounds read low) was 0.205 (active). For the same molecule, the normalized growth (S. cerevisiae deletion strains, locus YNL183C, strain NPR1, active compounds read low) was 0.627 (active), the normalized growth (S. cerevisiae deletion strains, locus YNL209W, strain ssb2, active compounds read low) was 0.689 (active) and the normalized growth (S. cerevisiae deletion strains, locus YNL233W, strain BNI4, active compounds read low) was 0.0951 (active). The normalized growth (S. cerevisiae deletion strains, locus YNL248C, strain rpa49, active compounds read low) was 0.989, the normalized growth (S. cerevisiae deletion strains, locus YNL250W, strain rad50, active compounds read low) was 0.786 (active) and the normalized growth (S. cerevisiae deletion strains, locus YNL271C, strain bni1, active compounds read low) was 0.74 (active). For the same molecule, the normalized growth (S. cerevisiae deletion strains, locus YNL298W, strain CLA4, active compounds read low) was 0.636 (active), the normalized growth (S. cerevisiae deletion strains, locus YNL307C, strain MCK1, active compounds read low) was 0.0705 (active) and the normalized growth (S. cerevisiae deletion strains, locus YNL322C, strain KRE1 (second series), active compounds read low) was 1.03. For the same molecule, the normalized growth (S. cerevisiae deletion strains, locus YNL322C, strain KRE1, active compounds read low) was 0.0898 (active), the normalized growth (S. cerevisiae deletion strains, locus YNR049C, strain mso1, active compounds read low) was 0.994 and the normalized growth (S. cerevisiae deletion strains, locus YNR052C, strain pop2, active compounds read low) was 0.313 (active). For the same molecule, the normalized growth (S. cerevisiae deletion strains, locus YOL006C, strain TOP1, active compounds read low) was 0.227 (active), the normalized growth (S. cerevisiae deletion strains, locus YOL012C, strain htz1) was 0.469 and the normalized growth (S. cerevisiae deletion strains, locus YOL147C, strain pex11, active compounds read low) was 0.131 (active). The normalized growth (S. cerevisiae deletion strains, locus YOR001W, strain rrp6, active compounds read low) was 0.556 (active), the normalized growth (S. cerevisiae deletion strains, locus YOR061W, strain CKA2, active compounds read low) was 0.173 (active) and the normalized growth (S. cerevisiae deletion strains, locus YOR069W, strain VPS5, active compounds read low) was 0.372 (active). For the same molecule, the normalized growth (S. cerevisiae deletion strains, locus YOR070C, strain gyp1, active compounds read low) was 0.157 (active), the normalized growth (S. cerevisiae deletion strains, locus YOR080W, strain dia2, active compounds read low) was 0.685 (active) and the normalized growth (S. cerevisiae deletion strains, locus YOR083W, strain WHI5, active compounds read low) was 0.424 (active). The normalized growth (S. cerevisiae deletion strains, locus YOR106W, strain vam3, active compounds read low) was 0.274 (active), the normalized growth (S. cerevisiae deletion strains, locus YOR136W, strain idh2, active compounds read low) was 0.287 (active) and the normalized growth (S. cerevisiae deletion strains, locus YOR144C, strain elg1, active compounds read low) was 0.295 (active). For the same molecule, the normalized growth (S. cerevisiae deletion strains, locus YOR184W, strain ser1, active compounds read low) was 0.134 (active), the normalized growth (S. cerevisiae deletion strains, locus YOR231W, strain MKK1, active compounds read low) was 0.366 (active) and the normalized growth (S. cerevisiae deletion strains, locus YOR265W, strain rbl2, active compounds read low) was 0.31 (active). The normalized growth (S. cerevisiae deletion strains, locus YOR270C, strain vph1, active compounds read low) was 0.632 (active), the normalized growth (S. cerevisiae deletion strains, locus YOR290C, strain snf2, active compounds read low) was 0.712 (active) and the normalized growth (S. cerevisiae deletion strains, locus YOR316C, strain cot1, active compounds read low) was 0.263 (active). The normalized growth (S. cerevisiae deletion strains, locus YPL051W, strain arl3, active compounds read low) was 0.322 (active), the normalized growth (S. cerevisiae deletion strains, locus YPL078C, strain atp4, active compounds read low) was 0.925 and the normalized growth (S. cerevisiae deletion strains, locus YPL106C, strain sse1, active compounds read low) was 0.815 (active). For the same molecule, the normalized growth (S. cerevisiae deletion strains, locus YPL240C, strain hsp82, active compounds read low) was 0.29 (active), the normalized growth (S. cerevisiae deletion strains, locus YPL241C, strain CIN2, active compounds read low) was 0.166 (active) and the normalized growth (S. cerevisiae deletion strains, locus YPL256C, strain CLN2, active compounds read low) was 0.521 (active). For the same molecule, the normalized growth (S. cerevisiae deletion strains, locus YPR119W, strain clb2, active compounds read low) was 0.187 (active), the normalized growth (S. cerevisiae deletion strains, locus YPR141C, strain kar3, active compounds read low) was 1.01 and the normalized growth (S. cerevisiae deletion strains, locus YPR163C, strain tif3, active compounds read low) was 0.187 (active). The normalized growth (S. cerevisiae deletion strains, locus YPR167C, strain met16, active compounds read low) was 0.139 (active), the normalized growth (S. cerevisiae deletion strains, strain wtn01, active compounds read low) was 0.132 (active) and the normalized growth (S. cerevisiae strains, strain wild type, active compounds read low) was 0.0726 (active).
